Records with an inconclusive call do not appear. Activity calls are given as the source filed them. Calls follow the shape of the dose curve; as a rule, active = well fitted inhibition curve with a large enough effect; inconclusive = small, poorly fitted or top-dose-only effect; inactive = no such curve, though single readings can be large or run the other way.
Molecular target: Thyroid hormone receptor beta (Homo sapiens) (UniProt P10828)
Experiment: Concentration Response Confirmation Assay for Inhibitors of the Interaction of Thyroid Hormone Receptor and Steroid Receptor Coregulator 2
Conditions: TRb LBD + Texas Red SRC2 peptide, fluorescence polarization, 5 h; series mostly up to 92.2 µM
Excerpt: NIH Molecular Libraries Probe Production Network [MLPCN] NIH Chemical Genomics Center [NCGC] MLPCN Grant: DK058080 Assay Provider: R. Kip Guy, St. Jude Children's Research Hospital NCGC Assay Overview: Thyroid receptor (TR) regulates many homeostatic processes including basal metabolism, cardiovascular function, body weight, and lipid trafficking. TR modulators are potential therapeutics for obesity and hyperlipidemias but current thyroid analogs have undesirable side effects, particularly cardiac stimulation. To identify inhibitors that specifically prevent the interaction of TR with the steroid receptor coregulator 2 (SRC2), a fluorescence polarization assay was screened. This assay detects interaction of the ligand-binding domain of human TRb with a Texas Red labeled SRC2 peptide, corresponding to a 20 amino acid region of the nuclear receptor interaction domain (Arnold et al., 2006). Small molecule inhibitors that block the interaction of TR and SRC2 are detected by a decrease in fluorescence polarization. This assay is a confirmation assay for AID 1469. Arnold, L. A.; Estebanez-Perpina, E.; Togashi, M.; Shelat, A.; Ocasio, C. A.; McReynolds, A. C.; Nguyen, P.; Baxter, J. D.; Fletterick, R. J.; Webb, P.; Guy, R. K. A high-throughput screening method to identify small molecule inhibitors of thyroid hormone receptor coactivator binding. Sci STKE 2006, p 13.
NCGC Assay Protocol Summary: For screening, 5 uL/well 0.6 uM TRb and 20 nM SRC2 Texas Red in protein buffer (20mM Tris hydrochloride, 100mM NaCl, 10% glycerol, 1mM EDTA, 0.01% NP-40, 1mM DTT, 1uM T3 and 5% DMSO) was dispensed into black solid 1536-well plates (Grenier) using a solenoid-based dispenser. Following transfer of 23 nL compound or DMSO vehicle by a pin tool, the plates were centrifuged 15 s at 1000 RPM and incubated 5 hr at ambient temperature. The plates were read by an Envision (Perkin Elmer) to detect fluorescence polarization of SRC2 Texas Red (555 nm excitation and 632 nm emission). Data were normalized to unbound (all components except TRb) and bound SRC2 Texas Red controls. In this assay, we provide % activity data for each concentration as well as potencies for the active compounds. Keywords: NIH Roadmap, MLPCN, MLI, MLSMR, qHTS, NCGC, qHTS, thyroid hormone receptor, steroid receptor coactivator, fluorescence polarization

Thyroid hormone receptor beta (Homo sapiens), sequence (P10828 whole entry, looked up): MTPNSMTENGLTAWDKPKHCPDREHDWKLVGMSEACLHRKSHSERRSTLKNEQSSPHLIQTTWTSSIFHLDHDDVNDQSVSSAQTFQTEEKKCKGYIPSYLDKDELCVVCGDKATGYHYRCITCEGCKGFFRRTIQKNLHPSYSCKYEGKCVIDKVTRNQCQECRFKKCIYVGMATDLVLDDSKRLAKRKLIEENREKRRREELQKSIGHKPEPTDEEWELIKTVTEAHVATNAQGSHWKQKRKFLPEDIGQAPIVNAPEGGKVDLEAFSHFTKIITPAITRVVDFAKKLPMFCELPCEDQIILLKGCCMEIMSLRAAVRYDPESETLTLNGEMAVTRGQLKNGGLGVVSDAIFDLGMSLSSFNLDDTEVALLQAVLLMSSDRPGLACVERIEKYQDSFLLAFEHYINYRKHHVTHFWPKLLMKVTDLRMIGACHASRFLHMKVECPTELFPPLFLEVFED

Potency, inactive:
O=C(Nc1nc2ccc(Cl)cc2s1)c1ccc(N2CCCCC2)c([N+](=O)[O-])c1
O=c1cc(C23CC4CC(CC(C4)C2)C3)[nH][nH]1
CCCCCCN=CC1=C(O)CC(C)(C)CC1=O
Cc1cc2ccccc2n1CCNC(=O)C(C)Oc1ccccc1 (stereo not given)
Cc1ccc(OC(=S)Nc2ccc(O)cc2)cc1
Cn1c(NNC(=O)c2c(F)cccc2F)cc(=O)n(C)c1=O
CN1N=C(C(C)(C)C)CC1=O
Cc1cccc(Cn2c(C(=O)OC(C)C)cc3c2ccn3C)c1
Nc1cc(-c2ccncc2)c[nH]c1=O
Nc1cc(-c2ccccc2)c[nH]c1=O
Cc1nnc(SCC(=O)Nc2ccc(N(C)C)cc2)[nH]c1=O
Cc1cccc(S(=O)(=O)c2cn(Cc3ccccc3)c3cc(N4CCC(C)CC4)c(F)cc3c2=O)c1
CCCc1cc(=O)[nH]c(=S)[nH]1
CC(NC(=O)Nc1ccc(O)cc1)(C(F)(F)F)C(F)(F)F
CN(CCO)c1nc(N)c2c(N)nc3c(c2c1C#N)CC(=O)N3C1CCCC1
O=C1CCCC(O)=C1N=Nc1cccc(S(=O)(=O)N2CCOCC2)c1
Cn1c(=O)[nH]c2nnc(-c3ccc(Cl)c(Cl)c3)nc2c1=O
Cn1cc[nH]c1=S

Potency, active:
CCCCOc1ccc(C(=O)CCN2CCCCC2)cc1 5.01 µM
COc1cc(/C=C(\C#N)C(=O)NCC2CCCO2)ccc1OCCC(C)C (stereo not given) 35.5 µM
Oc1ccc2ccccc2c1C=NC12CN3CCN(CN(C3)C1)C2 28.2 µM
Cc1ccccc1Nc1cc2ccccc2c(=O)[nH]1 15.8 µM
O=C(O)/C=C/C(=O)Nc1ccc(SC(F)(F)C(F)(F)C(F)(F)F)cc1 7.94 µM
COc1cc(C(c2c(C)[nH][nH]c2=O)c2c(C)[nH][nH]c2=O)ccc1OC(=O)c1cccc(C)c1 31.6 µM
CS(=O)(=O)c1ccc(C(=O)OCC(=O)NC(=O)C2CCCCC2)cc1[N+](=O)[O-] 10 µM
COc1ccc(-c2nc(CS(=O)CC(=O)NCc3ccccn3)c(C)o2)cc1 (stereo not given) 35.5 µM
CCCCOc1ccc(C(=O)CCN2CCOCC2)cc1 5.01 µM
C=CCNC(=O)/C(C#N)=C/c1c(C)nn(-c2ccc(Cl)cc2)c1Cl 17.8 µM
C=CC(=O)OCCOc1ccccc1 112 µM
O=C(NNc1cc(N2CCOCC2)nc(N2CCOCC2)n1)c1ccc(Cl)c(Cl)c1 31.6 µM
O=C(O)C1C2C=CC(O2)C1C(=O)Nc1ccc(S(=O)(=O)N2CCc3ccccc32)cc1 (stereo not given) 39.8 µM
COn1c2c(c3c4nonc4ccc31)CCCC2 35.5 µM
O=C(NNc1cc(N2CCOCC2)nc(N2CCOCC2)n1)c1ccc([N+](=O)[O-])cc1 20 µM
Oc1ccc2ccccc2c1/C=N/c1nc2c(s1)CCCC2 28.2 µM
Cc1cc(N=Cc2c(O)ccc3ccccc23)no1 28.2 µM
CN1CCc2ccc3c4c2[C@]1(C)Cc1cccc(c1-4)OCO3 89.1 µM
O=c1[nH]c(Nc2ccccc2)cc2ccccc12 35.5 µM
O=C(O)/C=C/C(=O)Nc1ccc(OC(F)(F)F)cc1Br 50.1 µM
Cc1nc2ccccc2n2c(O)c(CC(=O)O)cc12 35.5 µM
C=CCNC(=O)/C(C#N)=C\c1cc(Cl)c(OCC)c(OC)c1 35.5 µM

From PubChem BioAssay AID1573 (National Center for Advancing Translational Sciences (NCATS), 2009)
